Screening results: PubChem BioAssay, National Center for Advancing Translational Sciences (NCATS)
A selection: hits, their analogues and other compounds. The true share with any hit is near 10%.
G9a block: qHTS Assay for Inhibitors of Histone Lysine Methyltransferase G9a | Histone-lysine N-methyltransferase EHMT2 (Homo sapiens), Q96KQ7 | G9a H3K9 monomethylation, AlphaScreen, 2 h | Potency, µM (titrated, usually from 102 µM), without a hit: at the top dose activity, negative = inhibition, usual class: inhibitors | 350,000 compounds, 8.8% hits; note: % is set by controls: 0 for no effect and ±100 for the full control effect; nearly all actives have a fitted effect of over 75% in size
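Signal arises when biotinylated H3K9 peptide, once monomethylated, bridges streptavidin donor and antibody-captured acceptor beads. Enzyme at 20 nM was preincubated 15 min with test compounds; peptide 500 nM and SAM 20 uM then reacted for 2 h.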
BAZ2B inh: qHTS Assay for Inhibitors of BAZ2B; Bromodomain adjacent to zinc finger domain protein 2B (Homo sapiens), Q9UIF8; AlphaScreen BAZ2B-H3K14Ac peptide displacement; Potency, µM (doses to about 114 µM), inactives show at the highest dose activity change, negative = inhibition, hits mostly inhibitors; 360,000 compounds, 4.4% hits; AID 504333, 2011; note: % is set by controls: 0 for no effect and ±100 for the full control effect; nearly all actives have a fitted effect of over 60% in size
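Compounds, titrated to a top concentration of 110 uM, were incubated 30 min at room temperature with preformed BAZ2B/acetyl-K14 H3 peptide complex (50 nM each). Proximity signal was measured by AlphaScreen after 20 min with beads.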
GLS inh: qHTS for Inhibitors of Glutaminase (GLS); GLS enzymatic activity, qHTS titration; Glutaminase kidney isoform, mitochondrial (Homo sapiens), O94925; AID 624170, 2012; 410,000 compounds, 0.21% hits; Potency, µM (top dose mostly 45.5 µM), for the others: at the top dose activity change, negative = inhibition, actives largely listed as inhibitors; note: % is set by controls: 0 for no effect and ±100 for the full control effect
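Coupled fluorescence readout: glutamate oxidase/HRP/Amplex Red detect glutamate formed by hKGA from L-glutamine (1 mM solution added). Buffer 45 mM KH2PO4 pH 8.2, 0.02% Tween-20; reads at t0 and 30 min RT.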
HP1b chromo inh: HTS for Inhibitors of HP1-beta Chromodomain Interactions with Methylated Histone Tails; 390,000 compounds, 0.56% hits; Potency, µM (top dose mostly 114 µM), for the others: at the highest dose activity change, negative = inhibition, actives largely listed as inhibitors; AlphaScreen HP1-beta / biotin-H3K9me3 peptide binding; AID 540317, 2011; Chromobox protein homolog 1 (Homo sapiens), P83916; note: nearly all actives have a fitted effect of over 70% in size
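HP1-beta protein (50 nM final) preincubated 30 min at room temperature with biotinylated H3(1-18)K9me3 peptide (50 nM) in PBS pH 7.4, 0.01% Tween-20, then compound added for 30 min. AlphaScreen streptavidin donor/nickel chelate acceptor beads (10 ug/mL final), 30 min dark, luminescence read.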
JMJD2A Tudor: qHTS Assay for Inhibitors of JMJD2A-Tudor Domain; Lysine-specific demethylase 4A (Homo sapiens), O75164; AlphaScreen JMJD2A-Tudor / H3K4me3 peptide binding; 390,000 compounds, 4.4% hits; Potency, µM (top dose mostly 114 µM), for the others: at the highest dose activity change, negative = inhibition, hits mostly inhibitors; note: % is set by controls: 0 for no effect and ±100 for the full control effect; nearly all actives have a fitted effect of over 50% in size
Starred values were filed as active, the others as inactive; ? = inconclusive; · = no result given; [ ] = remark or other dose. Calls come from the whole dose curve; as a rule, active = well fitted curve in the direction sought with a large enough effect; inconclusive = small, poorly fitted or top-dose-only effect, or another doubt; inactive = no such curve, though single readings can be large; an effect the other way counts as inactive or inconclusive. Potency is the fitted concentration of half-maximal effect.

SMILES	G9a block	BAZ2B inh	GLS inh	HP1b chromo inh	JMJD2A Tudor
CCCCNC(=O)N(C)c1nc2ccccc2s1	50µM*	-4%	19%	46%	8%
O=C(CSC1=Nc2ccccc2C2=NC(CC(=O)N3CCN(c4ccccc4)CC3)C(=O)N12)NCC1CCCO1 (stereo unspecified)	50µM*	-23%	-5%	19%	-10%
COc1ccccc1N1Cc2ccccc2C1	10µM*	56µM*	2%	1%	50µM*
Cc1ccc(CSc2sc(C(=O)c3ccccc3)c(N)c2C#N)cc1	-33%[59 µM]	19%	-3%	81%	20%
Cc1nc(NC(=O)CN2CCCCC2)sc1C(=O)N(C)C	79µM*	-27%	-3%	8%	-32%
Cc1ccc(NC(=O)CSc2ccc3c(c2)OCCO3)nc1	8%[0.501 µM]	1%	-4%	53%	-18%
c1ccc(-c2cccc(-c3ccccn3)n2)nc1	-11%	18µM*	6%	31%	20µM*
O=C(NNC(=O)C12CC3CC(CC(C3)C1)C2)c1cnccn1	3.2µM*	-3%	7%	33%	-1%
CCC(=O)Nc1c(C)nn(-c2ccc(C)c(C)c2)c1C	28µM*	-22%	16%	8%	1%
Cc1ccc(Cn2c(C3CCCN3c3nc(-c4cc(Cl)c(N)c(Cl)c4)cs3)nc3cc(C(=O)NCCCO)ccc32)cc1 (stereo unspecified)	·	·	-4%	2%	-34%
O=C(Nc1ccccc1)N1CCCC2CCCCC21 (stereo unspecified)	-22%	-6%	4%	34%	-9%
CCC(NC(=O)c1oc2ccccc2c1COC)c1ccc(OC)cc1 (stereo unspecified)	10%	13%	0%	48%	-2%
c1ccc(Nc2scc(-c3ccccc3)[n+]2Cc2ccco2)cc1	16µM*	·	9%	?	?
COc1ccc(NC(=O)/C(C#N)=C\c2ccc(-c3cc(C(=O)O)ccc3C)o2)cc1	25µM*	56µM*	?	-14%	?
Cc1ccc(C(C(=O)NC2CCCCC2)N(Cc2ccccc2)C(=O)Cc2c[nH]c3ccccc23)o1 (stereo unspecified)	2.5µM*	?	-2%	1%	?
CN(C(=O)c1ccccn1)c1nnc(-c2cnccn2)s1	45µM*	79µM*	7%	3%	-4%
CNC(=O)Cn1nc(C)c2ccccc2c1=O	17%	-4%	12%	24%	1%
CN1c2ccccc2-c2nc3ccccc3n2C1c1ccncc1 (stereo unspecified)	-36%[12.7 µM]	4%	-8%	65%	11%
Clc1ccccc1NCSC1=NCCS1	·	·	5%	21%[57 µM]	16%
CN(C)C1(CNCC(O)c2ccccc2)CCCCC1 (stereo unspecified)	20µM*	71µM*	2%	?	20µM*
CCc1ccccc1NS(=O)(=O)c1ccc2[nH]cc(C(=O)N(CC(C)C)CC(C)C)c(=O)c2c1	-8%[59 µM]	-4%	6%	-2%	-29%
Cc1c(Cl)cccc1-c1ccc(CNCc2ccccn2)o1	79µM*	25µM*	2%	5%	?
CC1=C(C(=O)OCc2ccccc2)C(c2ccc3ccccc3c2)NC(=O)N1CCCCCC(=O)O (stereo unspecified)	?	?	2%	8%	-24%
COc1cccc2c1C(=O)c1ccc3ccccc3c1C2=O	40µM*	?	-6%	17%	?
O=C1NC(=S)N/C1=C\c1ccccc1OCc1ccc(C(=O)O)cc1	·	-1%	-7%	-8%	79µM*
SMILES	G9a block	BAZ2B inh	GLS inh	HP1b chromo inh	JMJD2A Tudor
c1ccc(N2CCN(c3nc4ccccc4n4cnnc34)CC2)cc1	-10%	-21%	9%	24%	-28%
CCCCn1c(N)c(N(CCC(C)C)C(=O)C2CC(=O)N(c3ccc4c(c3)OCCO4)C2)c(=O)[nH]c1=O (stereo unspecified)	?	-8%	-6%	34%[57 µM]	-16%
Cn1ccc(NC(=O)c2ccc([N+](=O)[O-])cc2)n1	22%[59 µM]	8%	-3%	20%	-16%
CSc1ccccc1NC(=O)COC(=O)c1c[nH]c(=O)[nH]c1=O	·	-17%	0%	32%	-21%[11.4 µM]
O=C(Cc1c[nH]c2ccccc12)N1CCN(c2ccccc2)CC1	?	-30%	23%	9%	-28%
CCOc1ccc(CC(=O)N/N=C/c2sccc2C)cc1	34%	-19%	1%	45%	-12%
Cc1c(Cl)cccc1NCC(=O)Nc1ccc(Cl)cc1F	30%	20%	12%	52%	6%
Cc1sc2ncnc(Nc3ccc(N4CCOCC4)cc3)c2c1-c1ccccc1	28µM*	?	8%	-18%	35µM*
O=C(Cc1ccccc1)Nc1ccc(Br)c(Cl)c1	20%[59 µM]	96%	0%	23%	-9%
O=C(O)C1Nc2c(cccc2C(F)(F)F)C2C=CCC12 (stereo unspecified)	2.5µM*	40µM*	·	·	·
Cn1c(=O)c2c(nc(SCc3cccnc3)n2Cc2ccccc2)n(C)c1=O	?	-8%	13%	22%	35µM*
Cc1ccc2c(CN3CCN(C(=O)c4ccc(F)cc4)CC3)cc(=O)oc2c1	-45%[59 µM]	-6%	1%	29%	-3%
COc1ccc2oc(=O)c(C(=O)NCCc3c(C)[nH]c4ccc(C)cc34)cc2c1	?	25µM*	8%	?	?
O=C(Nc1cccc(S(=O)(=O)NC2=NCCCCC2)c1)c1ccc(Cl)cc1	50µM*	26%	-2%	35%	-3%
Cc1nn(C)c(C)c1NC(=O)CCl	45µM*	35µM*	-11%	17%	-26%
CC[N+]1(CC(O)COC2CC(C)CC(C)(C)C2)CCOCC1 (stereo unspecified)	-41%[12.7 µM]	-17%	0%	31%	20µM*
COc1ccc(/C=C/C(=O)Nc2ccc(Cl)c(Cl)c2)cc1	7%[59 µM]	3%	-1%	25%	-5%
CCC(=O)N1CCC(c2ccc(OC)cc2)=N1	-15%[59 µM]	-6%	1%	-5%	-7%
COc1ccc(OC)c(CN2CCN(S(=O)(=O)c3ccccc3)CC2)c1	-28%[59 µM]	?	3%	?	20µM*
COc1ccc(N2CCN(CC(O)COC(c3ccc(F)cc3)c3ccc(F)cc3)CC2)cc1 (stereo unspecified)	5.6µM*	20µM*	26%	?	3.5µM*
COc1cccc(NC(=O)C2CCN(C(=O)[C@@H]3Cc4ccccc4CN3)CC2)c1	?	-19%	1%	32%	-20%
CSc1[nH]c(=O)c(C(=O)O)cc1C#N	-40%[12.7 µM]	50µM*	11%	27%	-13%
